# Where “and” joins values, the source holds several entries; their conditions need not be identical. Equal values may be shown once. About 83,000 compounds went through this panel and 20% of them were active in at least one assay; those are over-represented in the sample as a whole.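 Cells were grown in 96-well plates and exposed to the test compound at a single concentration for 48 hours; results are reported as percent growth, with values below 10 considered active.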 A number with no mark means an inactive call. Calls of active or inactive are those of the source.
# Assays:
# Assay in all cases: NCI-60 one-dose screen, 48 h (100 = growth as untreated, 0 = no growth, -100 = all killed)
# Details in all cases: 10 µM unless noted
# [1] = test system: T-47D breast
# [2] = test system: BT-549 breast
# [3] = test system: MDA-MB-435 melanoma
# [4] = test system: SW-620 colon
# [5] = test system: MCF7 breast
# [6] = test system: HCC-2998 colon
# [7] = test system: KM12 colon
# [8] = test system: HCT-116 colon
SMILES,growth [1],growth [2],growth [3],growth [4],growth [5],growth [6],growth [7],growth [8]
CN1CCN(C(=O)OCc2nc3c(N4CCOCC4)nc(Cl)nc3n2C)CC1,-29.3% (active),-84.2% (active),-55.4% (active),-84.9% (active),-45.9% (active),-9.16% (active),15.5%,
CC1=C2[C@@H](CC1)[C@]1(C)O[C@@](C3CC3)(C[C@H]1OC(=O)CO)[C@H]2OC(=O)/C=C/c1ccccc1,82.2%,6.63% (active),104%,103%,96.4%,88.4%,97.1%,
C#CCn1cnc2cnc(Nc3cccc(NC(=O)CCl)c3)nc21,5.42% [6.25 µM] (active),3.26% [6.25 µM] (active),-19.6% [6.25 µM] (active),0.405% [6.25 µM] (active),-6.48% [6.25 µM] (active),-11.4% [6.25 µM] (active),-2.39% [6.25 µM] (active),
CCOC(=O)C(=CCC(C)C)C(=O)OCC,88.2%,93.1%,99.7%,105%,99.5%,92.4%,110%,
CCCN1C(=O)/C(=c2\sc3n(c2=O)NC2C(N=3)N(CC)C(=O)N2CC)c2ccccc21 (configuration not stated),26.2%,62.8%,-10.6% (active),31.5%,17.5%,30.4%,30.3%,
[2H]C([2H])([2H])Oc1cc(F)ccc1/C=C/C(=O)/C=C(/C=C/c1ccc(F)cc1OC([2H])([2H])[2H])OB(F)F,33.1%,36.8%,16.5%,22.3%,20.1%,56%,61.6%,-11.1% (active)
COc1cc(OC)cc(-c2ccc(-c3ccc(C(=N)N)cn3)s2)c1,96.7%,95.1%,82.5%,5.08% (active),13%,56.1%,40.7%,
CN(C)C1CCN(C(=O)c2ccc(NC(=O)Nc3ccc(-c4nc(N5CCOCC5)c5cccn5n4)cc3)cc2)CC1,-36% (active),-7.28% (active),1.97% (active),9.03% (active),-4.03% (active),3.23% (active),5.54% (active),
COc1ccc(Cn2cc(C(=O)Nc3cccnc3Nc3ccccc3)nn2)cc1,91.7%,86.9%,96.5%,112%,91%,88.5%,97.8%,103%
CCCCC#Cc1c(/C=C(\CCCC)SCC)n(C)c(=O)[nH]c1=O,84.4%,100%,104%,106%,48.5%,104%,,
C=C(CNCCO)[C@@H]1CC[C@]2(CO)CC[C@]3(C)[C@H](CC[C@@H]4[C@@]5(C)CCC(NCCc6ccc(O)cc6)C(C)(C)[C@@H]5CC[C@]43C)[C@@H]12 (some centres not stated),-66.1% (active),-79.2% (active),-95.5% (active),-75.1% (active),-73.4% (active),-94.8% (active),-81.2% (active),
CC[C@H](C)[C@H](NC(=O)[C@H](CCCCN)NC(=O)[C@H](CCCCN)NC(=O)[C@@H](NC(=O)[C@@H](NC(=O)[C@@H](N)Cc1cnc[nH]1)[C@@H](C)CC)[C@@H](C)CC)C(=O)N[C@@H](CCCNC(=N)N)C(=O)N[C@H](C(=O)N[C@@H](Cc1c[nH]c2ccccc12)C(=O)N[C@@H](Cc1ccc(O)cc1)C(=O)N[C@@H](CCCNC(=N)N)C(=O)N[C@@H](CCCCN)C(=O)N[C@@H](C)C(=O)N[C@@H](Cc1c[nH]c2ccccc12)C(=O)N[C@@H](Cc1cnc[nH]1)C(=O)N[C@H](C(=O)N[C@@H](CC(C)C)C(=O)NCC(=O)N[C@@H](CCCCN)C(=O)N[C@H](C(N)=O)C(C)C)C(C)C)[C@@H](C)O,-56.4% (active),41.9%,23.6%,44.2%,-67.9% (active),25.7%,-11.7% (active),
CCc1c2c(nc3ccc(OCc4ccc(B5OC(C)(C)C(C)(C)O5)cc4)cc13)-c1cc3c(c(=O)n1C2)COC(=O)[C@]3(O)CC,0.841% (active),28.8%,9.46% (active),15.6%,2.53% (active),26.7%,0.421% (active),2.03% (active)
CC[C@@H]1NC(=O)[C@H]([C@H](O)[C@H](C)C/C=C/c2ccc(CN3C(=O)C(C)=C(C)C3=O)cc2)N(C)C(=O)[C@H](C(C)C)N(C)C(=O)[C@H](CC(C)C)N(C)C(=O)[C@H](CC(C)C)N(C)C(=O)[C@@H](C)NC(=O)[C@H](C)NC(=O)[C@H](CC(C)C)N(C)C(=O)[C@H](C(C)C)NC(=O)[C@H](CC(C)C)N(C)C(=O)CN(C)C1=O,54.7%,82.4%,82.7%,97.7%,50.9%,87.2%,78.7%,54.8%
CC(=NCc1ccccc1)c1ccc(O)cc1O,92.2%,91.9%,114%,109%,97.8%,92.5%,104%,
COC1=CC(=O)C(OC)=C(O)C1=O,89%,98.9%,101%,93.2%,91.5%,101%,102%,98.7%
COc1cccc(C2C(C#N)=C(N)Oc3cc(OCCCCCC[P+](c4ccccc4)(c4ccccc4)c4ccccc4)ccc32)c1 (configuration not stated),-32.9% (active),-54.3% (active),-77.6% (active),-31.7% (active),-39.2% (active),-68.6% (active),,
Clc1ccc(Nc2nc(Nc3ccc(Cl)cc3)nc(Nc3ccc(-c4cc(-c5cccc(Cl)c5)on4)cc3)n2)cc1,83.3%,98.6%,104%,96.6%,86.6%,121%,104%,
O=C(c1ccc(Nc2nccc(NCCCNc3ccnc4cc(Cl)ccc34)n2)cc1)N1CCCCC1,54.3%,64.9%,34.1%,26.3%,23.1%,26%,37.5%,
COc1ccc(Oc2nc(Nc3ccc(N4CCOCC4)cc3)ncc2NC(=O)c2cccc(C(F)(F)F)c2)cc1,76.5%,96.9%,98.2%,87.1%,79.3%,75.9%,59.3%,70.2%
C[C@@H]1O[C@@H](O[C@H]2[C@@H](OC(=O)[C@]34CCC(C)(C)C[C@H]3C3=CC[C@@H]5[C@@]6(C)C[C@H](O)[C@H](O[C@@H]7O[C@H](CO)[C@@H](O)[C@H](O)[C@H]7O)[C@@](C)(CO)[C@@H]6CC[C@@]5(C)[C@]3(C)C[C@H]4O)OC[C@@H](O)[C@@H]2O)[C@H](O)[C@H](O[C@@H]2OC[C@@H](O)[C@H](O[C@@H]3OC[C@](O)(CO)[C@H]3O[C@@H]3OC[C@@H](O)[C@H](O)[C@H]3O)[C@H]2O)[C@H]1O[C@@H]1OC[C@](O)(CO)[C@H]1O,49.8%,74.4%,52.1%,75.4%,68.9%,-1.75% (active),66.5%,
CNC(=O)c1cc(Oc2ccc3nc(NC(=O)Nc4ccc(C(F)(F)F)cc4)sc3c2)ccn1,44.8%,62.3%,40.9%,37.9%,42%,104%,65%,
Cc1oc2c(Cc3ccc(NC(=O)c4ccc(Cl)cc4)cc3)ncnc2c1C(=O)NO,96.8%,103%,92.5%,105%,91.1%,97.9%,95.9%,
COc1c(F)cc(-n2c(C(=O)N3CC(F)C3)cc3cccnc32)cc1F,89.5%,97.2%,116%,104%,105%,99.7%,98.8%,
CCN(c1cc(-c2ccc(CN3CCC(/C=C/S(=O)(=O)c4ccccc4)CC3)cc2)cc(C(=O)NCc2c(C)cc(C)[nH]c2=O)c1C)C1CCOCC1,71.6%,51.3%,76.8%,94%,44.3%,101%,76.1%,
CN1CCN(Cc2ccc(NC(=O)c3nc4ccc5[nH]ncc5c4c4c3CCCC4)cc2C(F)(F)F)CC1,-69.3% (active),-78.5% (active),-82.6% (active),-60% (active),-68.5% (active),-80.7% (active),-73.4% (active),
Cc1ccc(-c2nc3nc(-c4ccc(F)cc4)nc(N4CCCNCC4)c3o2)cc1,-63.8% (active),-76.9% (active),-95.7% (active),,-72.4% (active),-89.3% (active),-86.3% (active),-87.2% (active)
CN1Cn2c(ccc2C(F)(F)F)C(=O)CS1(=O)=O,115%,105%,103%,,98.4%,104%,110%,94.9%
Clc1ccc(/C=N\N2CCCCCC2)cc1,108% and 97.4%,105% and 90.4%,86.8% and 96.3%,,98.8% and 96.2%,97.4%,107%,103% and 104%
